From ChEMBL document CHEMBL3988442, “University of Dundee, Small-Polar-MMV Screening Library” (2021)

Key:
[1] = molecular target: T1, Aspartate--tRNA(Asp/Asn) ligase (Mycobacterium tuberculosis (strain ATCC 25618 / H37Rv)) (UniProt P9WFW3); test: Assay for Asp RNA synthetase-1 from Mycobacterium tuberculosis; format: functional; design: scale not given: direction of the effect not stated beside the values; settings: 30 µM; note: in the data most compounds retested in dose-response had high values
T1 sequence (whole entry): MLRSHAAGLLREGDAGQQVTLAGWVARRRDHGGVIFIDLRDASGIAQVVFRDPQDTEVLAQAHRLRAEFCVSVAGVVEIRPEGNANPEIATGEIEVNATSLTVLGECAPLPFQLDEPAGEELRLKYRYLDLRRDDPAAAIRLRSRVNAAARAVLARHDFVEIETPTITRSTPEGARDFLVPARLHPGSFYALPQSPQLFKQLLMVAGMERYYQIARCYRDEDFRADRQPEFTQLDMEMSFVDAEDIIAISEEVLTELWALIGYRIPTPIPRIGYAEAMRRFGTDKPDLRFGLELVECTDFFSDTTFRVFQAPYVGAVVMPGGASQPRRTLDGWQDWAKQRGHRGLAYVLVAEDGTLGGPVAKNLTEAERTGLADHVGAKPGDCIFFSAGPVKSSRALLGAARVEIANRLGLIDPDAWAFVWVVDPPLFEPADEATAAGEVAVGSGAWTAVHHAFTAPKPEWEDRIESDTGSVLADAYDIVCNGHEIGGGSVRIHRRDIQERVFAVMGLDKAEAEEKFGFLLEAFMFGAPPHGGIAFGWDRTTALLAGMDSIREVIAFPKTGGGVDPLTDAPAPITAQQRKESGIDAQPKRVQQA

[2] = molecular target: Shiga toxin 2 (Escherichia coli O157:H7) (UniProt P09385+P09386); test: E. coli 0.157:H7 Shiga Toxin SOP - stx2 screening assay; format: functional; design: scale not given: direction of the effect not stated beside the values; settings: 30 µM

| Structure (SMILES) | Percent Effect [1] [%] | Percent Effect [2] [%] |
| --- | --- | --- |
| CN(Cc1cnn(C)c1)C(=O)NC1CCN(c2ncccn2)CC1 | -1.27 | 10.9 |
| COc1ccc(C(C)=O)c(OCC(=O)NC(C)c2ccc(F)cc2)c1 (stereo unspecified) | -4.39 | -1.68 |
| CC(C)N1CC(C(=O)NCCOc2ccc3c(c2)OCO3)CC1=O (stereo unspecified) | -3.6 | 13.8 |
| COc1cccc(CN2CCC3(CCN(C(=O)[C@H]4CCCO4)CC3)C2)c1 | 2.09 | -47.5 |
| Cc1cc(CN2CCCC2c2noc(C3CC3)n2)c2ccccc2n1 (stereo unspecified) | 2.68 | 9.51 |
| COc1cc(CNC2CCc3nc(C)nn3C2)cc2c1OCCO2 (stereo unspecified) | -2.19 | -2.67 |
| Cc1nn(C)c(C)c1CCC(=O)N1CCCC1Cn1cccn1 (stereo unspecified) | -0.943 | 2.75 |
| Cc1nc[nH]c1CN1C[C@@H]2CC[C@H](C1)N(C(=O)CCc1cnn(C)c1)C2 | 0.752 | 5.79 |
| CCCn1nc2c(cc1=O)CN(CC(=O)Nc1nnc(C)s1)CC2 | 8.7 | -2.85 |
| Cc1cc(C)n(CC2CN(CC(=O)Nc3c(C)n[nH]c3C)CCO2)n1 (stereo unspecified) | -0.486 | 6.68 |
| CC(O)CC(C)(C)CNC(=O)NCc1cccc(-n2ccnc2)c1 (stereo unspecified) | 1.43 | -7.32 |
| CCc1ccc(S(=O)(=O)N2CCC3(CC(C(=O)NC)=NO3)C2)cc1 (stereo unspecified) | -3.62 | -7.42 |
| COC(=O)COc1cccc(NS(=O)(=O)c2cc(C(=O)O)cs2)c1 | -3.15 | -53.3 |
| NC(=O)C1CCCN(C(=O)c2cnc3c(cnn3C3CCCC3)c2)C1 (stereo unspecified) | -6.91 | -20.7 |
| CN(C)c1ncc(-c2cc(C(=O)O)n(CC3CC3)c2)cn1 | 0.577 | 2.77 |
| Cc1cc(C(F)(F)F)c2c(C3CCN(S(=O)(=O)N(C)C)CC3)noc2n1 | 7.31 | 0.93 |
| CCc1cc(NC2CCN(S(C)(=O)=O)CC2)n2nc(C)c(C)c2n1 | 1.78 | -16 |
| CC(=O)N(Cc1ncc(C)o1)C1CCN(Cc2ccncc2Cl)C1 (stereo unspecified) | 2.91 | 16 |
